Screening data deposited in PubChem by NMMLSC.
Hits are enriched below; roughly 0.92% of the tested compounds scored in any of these assays.
CIT2-GFP yeast: yeast TOR pathway CIT2-GFP modulation | S. cerevisiae CIT2-GFP strain, flow cytometry, 3 h; 100 means same as DMSO wells | GFP response vs DMSO, % at 10 µM | 320,000 tested, 0.065% active | AID 2029;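 active = GFP response relative to DMSO above a set limit, near the screen mean plus 3 SD, cut at about 150% in these data; inconclusive = Fewer than 70 cells measured for a yeast strain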;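 also: ratio of well median GFP fluorescence to mean of DMSO wells on the plate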
MEP2 TOR yeast: modulators of TOR pathway MEP2-GFP in S. cerevisiae. 330,000 tested, 0.51% active. AID 2016. GFP response vs DMSO, % at 10 µM. S. cerevisiae MEP2-GFP strain, flow cytometry GFP, 3 h; 100% = DMSO control level;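 active = GFP response versus DMSO above a set limit, roughly screen mean plus 3 SD, cut at about 180% in these data; inconclusive = fewer than 70 cells counted for a yeast strain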;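 also: median GFP fluorescence of the barcode-gated MEP2-GFP cells per well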
AGP1 TOR yeast: modulators of TOR pathway AGP1-GFP in S. cerevisiae. S. cerevisiae AGP1-GFP multiplex flow cytometry, 3 h; GFP as percent of DMSO wells. GFP response vs DMSO, % at 10 µM. 320,000 tested, 0.02% active. AID 2066;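 active = GFP response relative to DMSO above a set limit, near screen average plus 3 SD, cut at about 150% in these data; inconclusive = fewer than 70 cells counted for the yeast strain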;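 also: median GFP channel fluorescence of the gated AGP1 strain per well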
RPL19A-GFP yeast: alters RPL19A-GFP fluorescence in TOR pathway yeast screen. S. cerevisiae RPL19A-GFP strain, flow cytometry, 3 h; hits give low values. percent response vs DMSO, % at 10 µM. 330,000 tested, 0.3% active. AID 2025;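 active = percent response vs DMSO below 50%; inconclusive = fewer than 70 events counted for the yeast strain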;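 also: median channel GFP fluorescence of the barcoded RPL19A-GFP strain; ratio of sample median GFP to plate DMSO average so 100% = DMSO; lower means less RPL19A-GFP as with rapamycin TOR inhibition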
LAP4-GFP MLPCN: yeast TOR pathway LAP4-GFP modulation. S. cerevisiae LAP4-GFP multiplex, flow cytometry GFP, 3 h; median GFP as percent of DMSO wells. GFP response vs DMSO, % at 10 µM. 320,000 tested, 0.34% active. AID 2023;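 active = GFP response vs DMSO above a set limit, about the screen mean plus 3 SD, cut at about 150% in these data; inconclusive = under 70 cell events counted for the yeast strain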
LAP4-GFP pick2: reconfirmed LAP4-GFP TOR pathway modulator in yeast; shares compounds with LAP4-GFP MLPCN; S. cerevisiae LAP4-GFP strain, flow cytometry GFP, 3 h; GFP response vs DMSO, % at 10 µM; 590 tested, 20% active; AID 2621;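 active = GFP signal as percent of the solvent control above about 150%, meaning raised reporter expression, limit read from the data; inconclusive = fewer than 70 cells counted in the well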;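 also: ratio of well median GFP fluorescence to plate DMSO mean so 100% = DMSO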
MEP2-GFP pick2: second confirmation of modulators of TOR reporter MEP2-GFP in yeast; shares compounds with LAP4-GFP MLPCN; S. cerevisiae MEP2-GFP strain, flow cytometry GFP, 3 h; GFP response vs DMSO, % at 10 µM; 590 tested, 10% active; AID 2622;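 active = GFP signal above 150% of the solvent control wells, that is a rise of more than half; inconclusive = fewer than 70 yeast cells counted in the well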;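 also: median channel GFP fluorescence of all gated yeast cells per well; ratio of median GFP to plate DMSO average so 100% = DMSO level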
RPL19A-GFP pick2: reconfirmed modulator of RPL19A-GFP TOR reporter in yeast; 590 tested, 3% active; shares compounds with LAP4-GFP MLPCN; GFP response vs DMSO, % at 10 µM; S. cerevisiae RPL19A-GFP strain, flow cytometry GFP, 3 h; hits give low values; 100% means same as DMSO wells;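 active = under 65% GFP response relative to DMSO; inconclusive = yeast strain with under 70 measured events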;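 also: median GFP channel fluorescence per well over the all cells gate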
CIT2-GFP pick2: second confirmation of modulators of TOR reporter CIT2-GFP in yeast | GFP response vs DMSO, % at 10 µM | 590 tested, 8% active | shares compounds with LAP4-GFP MLPCN | S. cerevisiae CIT2-GFP strain, flow cytometry GFP, 3 h; DMSO control wells read 100%;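 active = GFP response vs DMSO above about 150%, limit read from the data; inconclusive = fewer than 70 events counted for a yeast strain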;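 also: median green fluorescence per well over all gated yeast cells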
AGP1 GFP CP2: yeast AGP1-GFP TOR reporter modulation, second cherry pick; shares compounds with LAP4-GFP MLPCN; S. cerevisiae AGP1-GFP strain, flow cytometry GFP, 3 h; percent response vs DMSO, % at 10 µM; 590 tested, under 10 active; AID 2643;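 active = over 150 percent of DMSO response; inconclusive = yeast strain measured with under 70 events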;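 also: median GFP channel fluorescence over all cells without mother daughter split; sample median GFP divided by mean DMSO control so 100% equals DMSO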
s288c autofluor: counter-screen for compound autofluorescence in yeast s288c cells; AID 2757; 610 tested, under 10 active; S. cerevisiae s288c, 520 nm autofluorescence, flow cytometry, 3 h; hits give high values; zero means same as solvent-only cells; fluorescence change (kMESF span) at 33 µM; shares compounds with LAP4-GFP MLPCN;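 active = fluorescence span over the dose series, or activity score, above about 33, limit read from the data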
Yeast autofl DR: yeast s288c autofluorescence artifact in dose response. shares compounds with LAP4-GFP MLPCN. S. cerevisiae s288c parental, compound autofluorescence, flow cytometry, 3 h. fluorescence change (span) at 33 µM. 110 tested, under 10 active. AID 488829;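 active = fluorescence change span, or the activity score built from it, above 25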
TORC1 bypass: wildtype yeast growth loss with TORC1 bypass cells unaffected. shares compounds with LAP4-GFP MLPCN. S. cerevisiae BY4741 spot growth rating, 48-72 h; hits give low values. growth rating (0-3) at 30 µM. 120 tested, under 10 active;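 active = growth rating at most 1 for wild type yeast while the TORC1 bypass strain still grows fully, rated 3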
Numbers without * were called inactive; ? = inconclusive; . = no result shown.

SMILES	CIT2-GFP yeast	MEP2 TOR yeast	AGP1 TOR yeast	RPL19A-GFP yeast	LAP4-GFP MLPCN	LAP4-GFP pick2	MEP2-GFP pick2	RPL19A-GFP pick2	CIT2-GFP pick2	AGP1 GFP CP2	others
C[C@]12C=CC(=O)C=C1CC[C@@H]1[C@@H]2[C@@H](O)C[C@@]2(C)[C@H]1CC[C@]2(O)C(=O)COC(=O)CCC(=O)NCCc1ccc(O)cc1	102	111	100	105	99	.	.	.	.	.
Nc1nc(NCCOCCO)nc(Nc2cccc(F)c2)c1[N+](=O)[O-]	109	116	105	115	105	.	.	.	.	.
COc1ccc2cc(C(=O)Nc3ccc(Cl)cc3)sc(=O)c2c1OC	101	101	97	101	99	.	.	.	.	.
CCCCC(CC)CN=C(N)NC(N)=NCCCCCCN=C(N)NC(N)=NCC(CC)CCCC (stereo unspecified)	60	104	85	95	160*	126	148	99	78	106
CN(C)/C=C/C(=O)c1cnc(-c2ccc(Cl)cc2)s1	92	102	32	94	105	.	.	.	.	.
O=C(Nc1nc(-c2ccccn2)cs1)c1cc2ccccc2o1	108	122	17	73	155*	.	.	.	.	.	s288c autofluor=1.5;Yeast autofl DR=1.3;TORC1 bypass=3
COc1ccc(/C=N\NC(=O)CNC(=O)C2COc3ccccc3O2)cc1[N+](=O)[O-] (stereo unspecified)	100	101	96	99	96	.	.	.	.	.
COc1cc(C=C2C(=O)c3ccccc3C2=O)cc(OC)c1OC	89	90	89	100	121	105	103	93	96	103	s288c autofluor=0.2
CC(=O)NC(Cc1ccc(F)cc1)C(=O)NC1CCN(C(=O)NCc2ccccc2)CC1 (stereo unspecified)	109	110	105	103	93	.	.	.	.	.
COc1cccc(/C=N/NC(=O)CC2C(=O)NN=C2C)c1OC (stereo unspecified)	108	108	103	96	96	.	.	.	.	.
COc1ccc(N2C(=O)C(Cl)=C(Oc3cccc(OC)c3)C2=O)cc1	102	83	75	71	198*	.	.	.	.	.	s288c autofluor=1.1
CCc1nc(SCc2ccc(OCC(C)C)cc2)n[nH]1	97	100	97	103	96	.	.	.	.	.
CC[C@]1(c2ccccc2OC)ON(c2ccccc2C(F)(F)F)C1=O	85	100	81	93	118	150	120	103	118	110	s288c autofluor=0
Cc1cc(=O)oc2c(C(=O)/C=C/c3ccccc3)c(O)ccc12	83	90	89	91	98	.	.	.	.	.
O=[N+]([O-])c1ccc(S(=O)(=O)c2ccccc2)nc1	92	125	94	71	177*	.	.	.	.	.	s288c autofluor=0.4
CCCC(=O)NCCc1nc2cc([N+](=O)[O-])ccc2n1C	103	108	97	104	91	.	.	.	.	.
COc1ccccc1OCCCc1c(C)n[nH]c1C	100	119	58	117	190*	.	.	.	.	.	s288c autofluor=2
CC(C)C(=O)Nc1nnc(SCC(=O)NC2CCCC2)s1	98	102	93	102	103	.	.	.	.	.
N/C(Cc1ccc(Cl)cc1)=N\OC(=O)c1ccc2ccccc2c1	102	108	103	107	98	.	.	.	.	.
C[C@H](NC(=O)c1[nH]cnc1C(=O)Nc1ccc(Cl)cc1)c1ccccc1	96	94	87	94	92	.	.	.	.	.
Cc1cc(-c2ccco2)c(C#N)c2nc3ccccc3n12	51	104	56	59	116	117	136	66	127	73
Nc1ccc(Br)c2c1C(=O)c1ccccc1C2=O	128	134	71	62	143	156*	113	80	126	94	s288c autofluor=0.1
CCOC(=O)CNC(=O)C(CC(C)C)NC(=O)C1CCCCC1 (stereo unspecified)	103	101	102	98	107	.	.	.	.	.
CCOc1ccccc1CNC(=O)c1ccc(NC(=O)C2=CSCCO2)cc1	98	108	97	99	101	.	.	.	.	.
O=C1CC(Cc2ccccc2)C(=O)N1CCc1ccc2c(c1)OCO2 (stereo unspecified)	94	95	90	97	106	.	.	.	.	.
SMILES	CIT2-GFP yeast	MEP2 TOR yeast	AGP1 TOR yeast	RPL19A-GFP yeast	LAP4-GFP MLPCN	LAP4-GFP pick2	MEP2-GFP pick2	RPL19A-GFP pick2	CIT2-GFP pick2	AGP1 GFP CP2	others
N#Cc1c(N)nc(N2CCCC2)c(C#N)c1-c1ccccc1	105	102	100	99	103	.	.	.	.	.
Cc1cc(-c2csc(NC(=O)c3cc4ccccc4o3)n2)c(C)n1C	86	91	98	91	99	.	.	.	.	.
O=C(NCCCN1CCCC1)Nc1ccc(F)cc1	104	102	108	104	108	.	.	.	.	.
Cc1ccc(C2(C)NC(=O)N(CC(=O)NC(=O)NC(C)C)C2=O)cc1 (stereo unspecified)	100	110	97	98	110	.	.	.	.	.
C=C[C@@H]1c2cc(C)ccc2N(S(=O)(=O)c2ccc(C)cc2)[C@H](c2ccccc2C(F)(F)F)C1(C#N)C#N	93	81	90	94	88	.	.	.	.	.
CCCNc1nc(C)cc(-c2cc(C(=O)NCc3ccccc3)on2)n1	92	93	82	97	153*	101	98	98	97	97
CCNc1nc(Cl)nc(N(NC(C)=O)C(C)CC)n1 (stereo unspecified)	58	72	73	61	98	101	105	99	102	97
Cc1cc(Nc2ccccc2)nc(N2CCN(C(=O)c3ccc4c(c3)OCO4)CC2)n1	90	95	100	100	104	.	.	.	.	.
N=C1/C(=C\c2coc3ccccc3c2=O)C(=O)N=C2SC(c3ccncc3)=NN12	95	100	66	64	120	139	108	83	163*	82	s288c autofluor=18
